SMILES strings stand for the structures. Compounds without any hit were thinned out: in the full panel of roughly 79,000, 15% have a hit. Values without a mark were called inactive. The source made the active and inactive calls. Cut-off read from the data, not from the text of the source: active = growth inhibition above about 70%; inactive = the rest.

The experiment can be described thus: NCI Yeast Anticancer Drug Screen. Data for the mec2-1 strain (AID 157). The settings on record: S. cerevisiae mec2-1 strain, at 50.0 µM, stronger effect = higher value. The gist of the method: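 Readout is yeast growth inhibition, normalised to vehicle-treated controls, in the mec2-1 strain exposed to compound.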
As for `CCOC(=O)Cn1c(=O)c2nc(SC)sc2n(-c2ccccc2)c1=O`, the growth inhibition was 10.8%.
`Nc1c(I)cc([N+](=O)[O-])cc1I`: the growth inhibition was 2.6%.
As to `COc1ccc(-c2nc3ccccc3[nH]2)cc1`, the growth inhibition is -2.7%.
For `O=C(Nc1ccc(S(=O)(=O)/N=c2\ncccn2C(=O)C(C(F)(F)F)C(F)(F)F)cc1)C(C(F)(F)F)C(F)(F)F` the value was 11.9%; for `CCOC(=O)C1=CNC(C(=O)OCC)C1c1cccn1-c1ccc(Cl)cc1[N+](=O)[O-]` (stereo not given), 16.8%.
For `COC(=O)CC(c1ccc2c(c1)OCO2)N1CCOCC1` (stereo not given) the value was 31.3%; for `CC1=C2CCCCC2(C)C=C(C(=O)O)C1=O` (stereo not given), 50.5%.
In the case of `CC(=O)c1cc2c(cc1C)C(C)(C)CCC2` it was 14.2%; in that of `O=C(Nc1ccc(Cl)cc1)Nc1nnc2nc(CC(=O)c3ccccc3)c(=O)[nH]n12`, 1.1%; in that of `O=C(OC1(c2ccccc2)OC(=O)c2ccccc21)c1ccccc1C(=O)c1ccccc1` (stereo not given), 2.45%.
On to `CCCCCCC(=O)/C=C/c1ccccc1OCOC`, for which the growth inhibition was -9.8%.
For the compound `CSC1(SC2=NCCN2)SC2(NCCN2)S1`, the growth inhibition was -10.8%.
For `O=C1OC(c2ccccc2)=CC1(Cc1ccccc1)Cc1ccccc1` the value was -25.4%; for `O=S(=O)(Nc1ccccc1C(O)c1ccccc1)c1ccccc1` (stereo not given), 0.8%.
For the compound `O=C(Nc1ccccc1Cl)c1ccc(F)cc1`, the growth inhibition is -12.2%.
For `S=C(NC1CCCCC1)N1CCC(CCCC2CCN(C(=S)NC3CCCCC3)CC2)CC1` the value was -31.2%; for `O=C(O)c1c[nH]c2cc(O)ccc2c1=O`, 3.3%; for `c1ccc2nc(N3CCCC3)c(N3CCCC3)nc2c1`, -12.6%.
With `O=C(NN1C(=O)C(Cl)C1c1cccc([N+](=O)[O-])c1)c1ccccc1O` (stereo not given), the growth inhibition is -26.1%.
As to `CCc1cc2c(c3c1CCC3=O)CC1(Cc3ccc(C)cc3C1)C2` (stereo not given), the growth inhibition is -54.5%.
In the case of `CC(=O)N(/C=C\C1=[N+](C)CCS1)c1ccccc1`, the growth inhibition was -10.4%.
With `O=C1C2CN(Cc3ccccc3)CC2C(=O)N1c1ccccc1` (stereo not given), the growth inhibition was 13%.
For `CC1(C)C[C@H](OC2CCCCO2)[C@H]2O[C@@]2(C)C1` (stereo not given in full) the value was 4.3%; for `CC(=O)C1CCCCCCC1=O` (stereo not given), -5.35%; for `CC(C)(C)C1=CC(=N/N=c2\scc(-c3ccccc3)n2Cc2ccccc2)C=C(C(C)(C)C)C1=O`, -4.6%.
As for `Cc1ccc(Cl)cc1NC(=O)C(C)Oc1ccccc1` (stereo not given), the growth inhibition was -1.85%.
With `CCOC(=O)c1cnc2cc3c(cc2c1Nc1ccc2c(c1)OCO2)OCO3`, the growth inhibition was 13.3%.
In the case of `Cc1ccc(S(=O)(=O)N(CCCc2c(Cl)nc(N)nc2Cc2ccccc2)c2ccccc2)cc1` it was -16.5%; in that of `CC1CS(=O)(=O)CC(C)S1(=O)=O` (stereo not given), -1.55%; in that of `c1ccc2cc3c(cc2c1)OP1(=NP2(=NP4(=N1)Oc1cc5ccccc5cc1O4)Oc1cc4ccccc4cc1O2)O3`, 28.1%.
In the case of `COc1ccc2c(c1)OC(C)(C)C(c1ccccc1)=C2c1ccc(OCCN2CCCC2)cc1` it was 99.8% (active); in that of `Cc1ccc2nc(C(O)C(O)C(O)CO)[nH]c2c1` (stereo not given), -14.9%.
As to `COc1cccc(NC(=O)CSc2nnc(-c3ccc(NC(C)=O)cc3)o2)c1`, the growth inhibition is -15.5%.
With `COC(=O)C1=C(NC(=O)Nc2ccc([N+](=O)[O-])cc2)OC(C)(C)C1c1ccc(Cl)cc1` (stereo not given), the growth inhibition was 9.15%.
For the compound `CCOP(=Nc1ccccc1)(OCC)OCC`, the growth inhibition is 5.85%.
Consider `Nc1c(S(=O)(=O)O)cc(S(=O)(=O)O)c2ccc(N=Nc3ccccc3)c(O)c12`, for which the growth inhibition is 0.9%.
For `O=S1OCC#CCOS(=O)OCC#CCO1` (stereo not given) the value was -23.8%; for `S=c1cc(Cc2ccccc2)[nH]c(=S)[nH]1`, -11.1%; for `CCOC1CCC(C(C)=O)C(C#N)(C#N)C1(C#N)C#N` (stereo not given), -9.55%.
Take `C1C2CC3(CO3)C1C1OC21` (stereo not given): the growth inhibition is -13.8%.
